This is an account of results in PubChem BioAssay AID540280 (National Center for Advancing Translational Sciences (NCATS), 2011).

The other results are listed elsewhere or left out. Activity calls are given as the source filed them. The call rests on the fitted dose curve.
Potency means the concentration at half of the fitted maximal effect.

The assay deals with DNA polymerase beta (Homo sapiens) (UniProt P06746). Briefly: Inhibitors of DNA Polymerase Beta: Hit validation. Particulars: Pol beta primer extension/strand displacement, fluorescence kinetic. The source says:
The base excision repair system in human cells is a target for therapeutic modulation of the response to irradiation treatment and DNA-damaging drugs. A key enzyme in this system is the bi-functional DNA polymerase known as DNA polymerase Beta (Pol Beta). The following is a homogeneous kinetic assay to study the primer extension and strand-displacement reaction catalyzed by pol beta.
A stepwise description of the 1536-well assay is shown in next Table. Three microliters of reagents (buffer in column 3 and 4 as negative control and 10 nM Pol beta in columns 1, 2, and 5-48) was dispensed into 1,536-well black solid-bottomed plate. Compounds (23 nL) were transferred via Kalypsys pin tool equipped with 1536-pin array (10 nL slotted pins, V&P Scientific, San Diego, CA). The plates were incubated for 15 min at room temperature, and 1 uL substrate (50 nM final concentration) were added to start the reaction and immediately read at 0 min read on Viewlux reader. The plate were further incubated for 10 min at room temperature, and then read on Viewlux again. Throughout the screen, reagent bottle and all liquid lines were chilled and made light-tight to minimize reagent degradation. All screening operations were performed on a fully integrated robotic system (Kalypsys, San Diego, CA) containing one RX-130 and two RX-90 anthropomorphic robotic arms (Staubli, Duncan, SC). Library plates were screened starting from the lowest and proceeding to the highest concentration, and a double-dipping step of the highest concentration was required to access higher concentrations of compounds. Vehicle-only plates, with DMSO being pin-transferred to the entire column 5-48 compound area, were inserted uniformly at the beginning and the end of each library in order to monitor for and record any shifts in the background, which can be affected by reagent dispensers or loss in enzyme activity overtime. Screening data were corrected, normalized, and concentration-effect relationships were derived by using publicly-available curve fitting algorithms developed in-house (http://ncgc.nih.gov/pub/openhts). A four parameter Hill equation was fitted to the concentration-response data by minimizing the residual error between the modeled and observed responses.
Take `COc1cc([C@H](Cc2ccccc2)NC(C)=O)oc(=O)c1`: the Potency is 28.2 µM (active).
With `COc1ccc(Cc2nnc(NC(=O)Cc3cccs3)s2)cc1` the figure was 6.31 µM (active); with `Cc1c(CC(=O)N2CCN(C(=O)C3COc4ccccc4O3)CC2)c(=O)oc2c(O)c(O)ccc12` (configuration not stated), 2.24 µM (active); with `Cc1ccc2nc(-c3ccncc3)cc(C(=O)Nc3ccc(OC(F)F)cc3)c2c1`, 35.5 µM (active).
With `O=C(Nc1ccc(S(=O)(=O)Nc2nccs2)cc1)c1cc(-c2ccncc2)nc2ccccc12` the figure was 25.1 µM (active).
For `Cc1c(CCC(=O)O)c(=O)oc2c(C)c(OCc3ccccc3Cl)ccc12`, the Potency is 12.6 µM (active).
Next, `Cc1ccc(C(=O)Oc2coc(CSc3nnc(NC(=O)c4cccs4)s3)cc2=O)cc1C`: 31.6 µM (active).
